The source made the active and inactive calls. The calls were made as follows: active = hit-call score of the fitted dose curve at least 0.9, where 1 is the maximum; inactive = score below 0.9.
Experiment: CCTE_Shafer_MEA_dev_interburst_interval_mean: CCTE's Neural Network Formation Assay for Mean Interburst Interval, Shafer Lab (AID 2284046);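 also: well-mean interburst interval of bursting electrodes as AUC over four recording days; curve fitted for decrease in interburst interval relative to DMSO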
Procedure, shortened: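 Rat cortical neurons, 1.5 x 10^5 cells/well, 48-well MEA; compound from day 0 through DIV 12, media and treatment renewed DIV 5/9. Recordings DIV 5, 7, 9, 12; well-mean interburst interval → trapezoidal AUC, loss direction vs DMSO.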

outcome, inactive:
CC(=O)CC(c1ccccc1)c1c(O)c2ccccc2oc1=O (stereo not given), OCC(O)CO, O=C1NC(=O)C(c2ccccc2)(c2ccccc2)N1

AC50, active:
COC(=O)[C@H]1[C@H]2C[C@@H]3c4[nH]c5cc(OC)ccc5c4CCN3C[C@H]2C[C@@H](OC(=O)c2cc(OC)c(OC)c(OC)c2)[C@@H]1OC 3.27 µM, CN(C)CCCN1c2ccccc2Sc2ccc(Cl)cc21 7.95 µM

Experiment: CCTE_Shafer_MEA_dev_inter_network_spike_interval_mean: CCTE's Neural Network Formation Assay for Mean Inter-network Spike Interval, Shafer Lab (AID 2284047)
Procedure: CCTE_Shafer_MEA_dev assay is conducted using Axion Biosystems 48 well microelectrode array (MEA) plates and Maestro recording system. Each well of the MEA plate contains a grid of 16 microelectrodes embedded in the culture surface. Electrically active cells, such as neurons, can be cultured over the electrodes, and electrical activity in these cells can be recorded extracellularly. The spontaneous firing of neurons is captured from each electrode on a microsecond timescale providing both temporally and spatially precise data. […] The CCTE_Shafer_MEA_dev assay uses primary cultures of rat cortical neurons. Recordings are made on days post-plating 5, 7, 9 and 12. As these cultures mature over time, neural networks develop functional activity and form cohesive networks in which electrical activity can be highly coordinated. CCTE_Shafer_MEA_dev_inter_network_spike_interval_mean is 1 of 19 assay components of the CCTE_Shafer_MEA_dev assay. It measures the average time interval between network spikes (temporally-clustered groups of actional potential firing across multiple electrodes) as the average time between peaks of consecutive network spikes during a recording in a microelectrode array (MEA) using Axion Biosystems Maestro 768 channel amplifier with the AxIS adaptive spike detector. To collapse across multiple recordings made on days post-plating 5, 7, 9 and 12, the trapezoidal area-under-the-curve of the component is calculated.Data from the assay component CCTE_Shafer_MEA_dev_inter_network_spike_interval_mean was analyzed into 1 assay endpoint. This assay endpoint, CCTE_Shafer_MEA_dev_inter_network_spike_interval_mean, was analyzed in the negative analysis fitting direction relative to DMSO as the negative control and baseline of activity. Using a type of functional reporter, gain or loss-of-signal activity can be used to understand electrical activity.
On the day prior to culture, each well was coated thoroughly with 150 uL of 0.05% polyethyleneimine (PEI, Sigma Cat P3143) in 50 mM HEPES (Sigma Cat H7523) at a pH of 8. The plate was incubated at 37C for one hour. PEI was rinsed out with 500 uL of sterile water three times. Plates were stored at 4C until the day of culture. This culture was plated at a seeding density of 1.5 x 10^5 cells/well on a 48-well MEA plate, prepared as described above. Cells were administered via a 25 uL media/laminin ([…]; Sigma Cat L2020-1MG) drop directly onto the microelectrode array, as adding the cells with the laminin results in better attachment than pre-coating with laminin. After 2 hours, an additional 475 uL of cortical media was added and the cells returned to the incubator. Exposure starts at day 0 of plating and is continued over twelve days of network development until the experiment is terminated. Cells are fed with fresh medium on DIV 5 and 9, following the recordings on those days. The entire volume of media in the well is exchanged and any vehicle or compound treatment is renewed. Complete details are found in OP-NHEERL/ISTD/SBB/TJS/2015-03-r0 (available on request, email shafer.tim@epa.gov). Measurement of the electrical activity is non-invasive, and recordings can be made from the same plate over multiple different days of the culture. In cortical neurons, this allows for the measurement of extracellular action potentials over the period during which networks form in the MEA plate.

outcome, inactive:
CC(=O)CC(c1ccccc1)c1c(O)c2ccccc2oc1=O (stereo not given), OCC(O)CO, COC(=O)[C@H]1[C@H]2C[C@@H]3c4[nH]c5cc(OC)ccc5c4CCN3C[C@H]2C[C@@H](OC(=O)c2cc(OC)c(OC)c(OC)c2)[C@@H]1OC, O=C1NC(=O)C(c2ccccc2)(c2ccccc2)N1, CN(C)CCCN1c2ccccc2Sc2ccc(Cl)cc21

From PubChem BioAssay (EPA / NIEHS)
